Test results as given in PubChem BioAssay (NCATS).
Results filed as inconclusive are left out. Entries that show only a call come without a potency. Active and inactive are the calls of the source. The call rests on the fitted dose curve; in most records, active means well fitted cell-killing curve with a large enough effect; inconclusive means small, poorly fitted or top-dose-only effect, or effect the other way; inactive means no such curve, though single readings can be large or run the other way.

Test: Quantitative highthroughput screen to assess conditional lethalithy of SEM cells grown in RPMI1640 with unreated serum (RPMI+s) (AID 1963883); further: nearly all actives have a fitted effect of over 35% in size
Conditions: SEM B-ALL cells, CellTiter-Glo viability, 48 h; series mostly up to 45.8 µM
Source text: Assay Provider: Jason Cantor Ph.D.
Department of Biochemistry
University of Wisconsin-Madison, Madison, WI, USA
Chemical screening studies have identified drug sensitivities across hundreds of cancer cell lines but most putative therapeutics fail to translate. Discovery and development of drug candidates in models that more accurately reflect nutrient levels in human blood is a major challenge. Here we performed high-throughput screens in conventional versus Human Plasma-Like Medium (HPLM) to identify compounds that were "missed" when screening using the artificial culture condition. Sets of conditional anticancer compounds spanned phases of clinical development and included non-oncology drugs were assessed. […] We also traced conditional phenotypes for several chemotherapeutics to availability of HPLM-specific metabolites and confirmed others for compounds whose reported targets are encoded by nonessential genes. Our findings establish generalizable strategies for exploiting conditional lethality in HPLM to reveal therapeutic candidates and mechanisms of action in cancer cells.
Described herein are the results of each viability screens against three cell lines: NOMO1 (an acute myeloid leukemia cell line); P12-Ichikawa (a T-cell acute lymphoblastic leukemia); and SEM (a B-cell ALL). Each assay was screened using 3 different cell culture media: homemade human plasma-Like medium with 10% dialyzed fetal bovine serum (HPLM+ds); RPMI1640 with 10% untreated FBS and 5mM glucose (RPMI+s); and RPMI1640 with 10% dialyzed fetal bovine serum and 5 mM glucose (RPMI+ds).
PROTOCOL TABLE (as described by Inglese J, Shamu CE and Guy RK. 2007)
SEQUENCE No. (e.g., 1, 2, 3, etc.); […] (e.g., Cells, Incubation, Reagent, etc.); VALUE and DESCRIPTION.
1; Cells; 5 uL; white, solid bottom 1536-well Greiner assay plate.
2; Compounds; 23 nL; Kalypsis pin tool (Wako USA) equipped with a 1536-well pin head to transfer to the assay plates.
3; Incubation; 48 hours; 37C incubation.
4; Reagent; 3 uL; CellTiter Glo (Promega).
5; Incubation; 5 min, room temperature
6; Detection; Luminescence, Viewlux PerkinElmer.
NOTES (numbers refer to Sequence numbers above)
1. Briefly, 5 ul of cell reagent was dispensed using a Multidrop Combi Dispenser. The NOMO1 and SEM cells were plated at 500 cells/well and the P12-Ichikawa line at 1000 cells/well.
2. After seeding the cells, 23 nL of MIPE 4.1 library compounds (in DMSO) were added to each plate using a Kalypsys 1536 Pintool dispenser. Bortezomib at final concentration of […] and DMSO were added to each plate as positive and negative controls respectively. For each screen, MIPE 4.1 compounds were added over an eleven-point concentration range […] in 3-fold dilutions.
3. Each plate was covered with a stainless steel gasketed lid to prevent evaporation and incubated for 48 hour at 37C, 95% relative humidity, and 5% CO2.
4-5. Three microliter CellTilter-GloTM luminescent substrate mix (Promega) reagent was added to the assay plate and incubated at room temperature for 5 min.
6. The luminescence signal was measured using a ViewLux (PerkinElmer) multiplate reader with a 2 second exposure time per plate. Data for each compound were normalized as percent viability such that measurements for DMSO and the empty well controls in each plate were defined as 100% and 0%, respectively.
Potency means the concentration at half of the fitted maximal effect.

Question: For CCN(CC)CCOc1ccc(Nc2ncc3cc(-c4c(Cl)cccc4Cl)c(=O)n(C)c3n2)cc1, which Potency is on record?
Answer: 1.05 µM (active)

Question: Which Potency does the source give for O=c1c(-c2ccc(O)cc2)coc2cc(OC3O[C@H](CO)[C@H](O)[C@H](O)[C@H]3O)cc(O)c12 (stereo not given in full) here?
Answer: inactive

Question: With CCCNCC(O)COc1ccccc1C(=O)CCc1ccccc1 (stereo not given) as the compound, how does the Potency read?
Answer: inactive

Question: For COC(=O)[C@]12CCC(C)(C)C[C@@H]1[C@@H]1C(=O)C=C3[C@@]4(C)C=C(C#N)C(=O)C(C)(C)[C@@H]4CC[C@@]3(C)[C@]1(C)CC2, which Potency is on record?
Answer: 9.35 µM (active)

Question: For C[C@](Cc1c[nH]c2ccccc12)(NC(=O)OC1C2CC3CC(C2)CC1C3)C(=O)NC[C@H](NC(=O)CCC(=O)O)c1ccccc1 (stereo not given in full), which Potency is on record?
Answer: inactive

Question: Which Potency does the source give for CCCN[C@H]1CCc2nc(N)sc2C1 here?
Answer: inactive

Question: For Nc1ccc(C(=O)c2cc3c(ccc4ccccc43)[nH]2)cc1, which Potency is on record?
Answer: 3.72 µM (active)

Question: With Cc1cc(Nc2cc(N3CCN(C)CC3)nc(Sc3ccc(NC(=O)C4CC4)cc3)n2)n[nH]1 as the compound, how does the Potency read?
Answer: 0.372 µM (active)

Question: For O=C(O)C1=CC(O)C(O)[C@H](O)C1 (stereo not given in full), which Potency is on record?
Answer: inactive

Question: Which Potency does the source give for N#CC(=C(O)c1ccc(Cl)cc1Cl)c1nc2cc(Cl)ccc2c(=O)[nH]1 here?
Answer: inactive

Question: Which Potency does the source give for NC1CCC(N[C@@H]2C[C@H]2c2ccccc2)CC1 (stereo not given in full) here?
Answer: inactive

Question: With NC(N)=Nc1nc(CSCCC(N)=NS(N)(=O)=O)cs1 as the compound, how does the Potency read?
Answer: inactive

Question: For CN(C)CCC=C1c2ccccc2COc2ccc(CC(=O)O)cc21, which Potency is on record?
Answer: inactive

Question: With CCc1ccc(C(=O)Nc2cc(CN3CCN(C)CC3)cc(C(F)(F)F)c2)cc1C#Cc1cnc2ccnn2c1 as the compound, how does the Potency read?
Answer: inactive

Question: For CC(=O)Nc1nc(C)c(-c2ccc(Cl)c(S(=O)(=O)NCCO)c2)s1, which Potency is on record?
Answer: 2.64 µM (active)

Question: Which Potency does the source give for CO[C@@H]1C(N(C)C(=O)c2ccccc2)C[C@H]2O[C@]1(C)n1c3ccccc3c3c4c(c5c6ccccc6n2c5c31)C(=O)NC4=O (stereo not given in full) here?
Answer: 1.87 µM (active)

Question: With COc1cc(N2CCN(C)CC2)ccc1Nc1nc(N)c(C(=O)c2c(Cl)cccc2Cl)s1 as the compound, how does the Potency read?
Answer: 20.9 µM (active)

Question: With CN(C)CCCN=c1c2ccccc2n(C)c2[nH]c(=O)n(C)c(=O)c12 as the compound, how does the Potency read?
Answer: 10.5 µM (active)

Question: With O=C(/C=C\n1cnc(-c2cc(C(F)(F)F)cc(C(F)(F)F)c2)n1)NNc1cnccn1 as the compound, how does the Potency read?
Answer: 0.588 µM (active)

Question: For C[C@@]12C(=O)OC(=O)[C@@]1(C)C1CCC2O1, which Potency is on record?
Answer: 6.62 µM (active)

Question: Which Potency does the source give for Cn1cnc2c1c(=O)[nH]c(=O)n2C here?
Answer: 18.7 µM (active)

Question: Which Potency does the source give for CC(C)(C)OC(=O)N[C@H]1CCCCCC=C[C@@H]2C[C@@]2(C(=O)NS(=O)(=O)C2CC2)NC(=O)[C@@H]2C[C@@H](OC(=O)N3Cc4cccc(F)c4C3)CN2C1=O here?
Answer: inactive

Question: With CCCc1cc(C(N)=S)ccn1 as the compound, how does the Potency read?
Answer: inactive

Question: Which Potency does the source give for N#Cc1ccnc(Nc2cc(C3CCN(C4COC4)CC3)cc(N3CCC(F)(F)C3)n2)c1 here?
Answer: 13.2 µM (active)

Question: With C[C@](N)(Cc1ccc(O)c(O)c1)C(=O)O as the compound, how does the Potency read?
Answer: 23.5 µM (active)

Question: Which Potency does the source give for Cc1ccc(F)c(NC(=O)Nc2ccc(-c3cccc4[nH]nc(N)c34)cc2)c1 here?
Answer: 10.5 µM (active)

Question: With COc1ccccc1OCC(O)CN1CCN(CC(=O)Nc2c(C)cccc2C)CC1 (stereo not given) as the compound, how does the Potency read?
Answer: inactive

Question: For CCC(C=C[C@@H]1OC(=O)C=C[C@H]1C)=C[C@H](C)CC=CC(C)=C[C@@H](C)C(=O)[C@@H](C)[C@H](O)[C@@H](C)CC(C)=CC(=O)O, which Potency is on record?
Answer: 0.0156 µM (active)

Question: With CN(C)c1nc(Cc2ccc(NC(=O)c3ccc4ccccc4c3)cc2)nc(Cl)c1CC(=O)O as the compound, how does the Potency read?
Answer: inactive

Question: Which Potency does the source give for CC(C=CC=C(C)C=CC1=C(C)CCCC1(C)C)=CC=CC=C(C)C=CC=C(C)C=CC1=C(C)CCCC1(C)C here?
Answer: inactive

Question: For CCn1c(C(=O)N(C2CC2)C2CC2)cc2c3c(ncn3C)c(Nc3cc(C)n(C)n3)nc21, which Potency is on record?
Answer: 20.9 µM (active)

Question: For COc1cc(C)c(Sc2cnc(NC(=O)c3ccc(CNC(C)C(C)C)cc3)s2)cc1C(=O)N1CCN(C(C)=O)CC1 (stereo not given), which Potency is on record?
Answer: 5.26 µM (active)

Question: Which Potency does the source give for CC12CC3CC(C)(C1)CC(N)(C3)C2 here?
Answer: inactive

Question: With Cc1ccc(C(=O)Nc2ccc(Oc3cc4cnn(C)c4cc3-c3cn[nH]c3)c(F)c2)c(=O)n1-c1ccc(F)cc1 as the compound, how does the Potency read?
Answer: 0.467 µM (active)

Question: Which Potency does the source give for CC(=O)Oc1ccccc1C(=O)Nc1ncc([N+](=O)[O-])s1 here?
Answer: inactive

Question: With CC[C@H]1OC(=O)[C@H](C)[C@@H](O[C@H]2C[C@@](C)(OC)[C@@H](O)[C@H](C)O2)[C@H](C)[C@@H](O[C@@H]2O[C@H](C)C[C@H](N(C)C)[C@@H]2O)[C@](C)(OC)C[C@@H](C)C(=O)[C@H](C)[C@@H](O)[C@]1(C)O as the compound, how does the Potency read?
Answer: inactive

Question: Which Potency does the source give for Fc1ccc(C(c2ccc(F)cc2)N2CCN(CC=Cc3ccccc3)CC2)cc1 here?
Answer: inactive

Question: Which Potency does the source give for CCOC(=O)C1=C(C)NC(=S)NC1c1cccc(O)c1 (stereo not given) here?
Answer: 0.132 µM (active)

Question: For COc1cc(C(C)=O)ccc1OCCCN1CCC(c2noc3cc(F)ccc23)CC1, which Potency is on record?
Answer: inactive

Question: With O=C(Nc1cccnc1)N1CCC(Cc2cccc(Oc3ccc(C(F)(F)F)cn3)c2)CC1 as the compound, how does the Potency read?
Answer: 2.96 µM (active)
